# Measurements: PubChem BioAssay AID504333 (National Center for Advancing Translational Sciences (NCATS), 2011)
# The whole screen tested about 360,000 compounds, of which about 16,000 (4.4%) were called active. Entries that show only a call come without a potency. Not shown: some 9% with an inconclusive outcome. This is one part of a sample in which actives are shown more often than they occur. Calls come from the whole dose curve; as a rule, active = well fitted inhibition curve with a large enough effect; inconclusive = small, poorly fitted or top-dose-only effect; inactive = no such curve, though single readings can be large or run the other way.
# Molecular target: Bromodomain adjacent to zinc finger domain protein 2B (Homo sapiens) (UniProt Q9UIF8)
# Assay: qHTS Assay for Inhibitors of BAZ2B; note: nearly all actives have a fitted effect of over 60% in size
# Conditions: AlphaScreen BAZ2B-H3K14Ac peptide displacement; series mostly up to 114 µM
# Procedure, shortened: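 AlphaScreen displacement of biotin-H3(5-23)K14Ac peptide (50 nM final) from BAZ2B (50 nM final) in PBS pH 7.4, 0.01% Tween-20; complex preformed 30 min RT, then compounds (top 110 uM) 30 min RT, beads 20 min dark.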
# Potency is the fitted concentration of half-maximal effect.
# Sequence of Bromodomain adjacent to zinc finger domain protein 2B (Homo sapiens) (Q9UIF8 whole entry, looked up, the tested form may be a part): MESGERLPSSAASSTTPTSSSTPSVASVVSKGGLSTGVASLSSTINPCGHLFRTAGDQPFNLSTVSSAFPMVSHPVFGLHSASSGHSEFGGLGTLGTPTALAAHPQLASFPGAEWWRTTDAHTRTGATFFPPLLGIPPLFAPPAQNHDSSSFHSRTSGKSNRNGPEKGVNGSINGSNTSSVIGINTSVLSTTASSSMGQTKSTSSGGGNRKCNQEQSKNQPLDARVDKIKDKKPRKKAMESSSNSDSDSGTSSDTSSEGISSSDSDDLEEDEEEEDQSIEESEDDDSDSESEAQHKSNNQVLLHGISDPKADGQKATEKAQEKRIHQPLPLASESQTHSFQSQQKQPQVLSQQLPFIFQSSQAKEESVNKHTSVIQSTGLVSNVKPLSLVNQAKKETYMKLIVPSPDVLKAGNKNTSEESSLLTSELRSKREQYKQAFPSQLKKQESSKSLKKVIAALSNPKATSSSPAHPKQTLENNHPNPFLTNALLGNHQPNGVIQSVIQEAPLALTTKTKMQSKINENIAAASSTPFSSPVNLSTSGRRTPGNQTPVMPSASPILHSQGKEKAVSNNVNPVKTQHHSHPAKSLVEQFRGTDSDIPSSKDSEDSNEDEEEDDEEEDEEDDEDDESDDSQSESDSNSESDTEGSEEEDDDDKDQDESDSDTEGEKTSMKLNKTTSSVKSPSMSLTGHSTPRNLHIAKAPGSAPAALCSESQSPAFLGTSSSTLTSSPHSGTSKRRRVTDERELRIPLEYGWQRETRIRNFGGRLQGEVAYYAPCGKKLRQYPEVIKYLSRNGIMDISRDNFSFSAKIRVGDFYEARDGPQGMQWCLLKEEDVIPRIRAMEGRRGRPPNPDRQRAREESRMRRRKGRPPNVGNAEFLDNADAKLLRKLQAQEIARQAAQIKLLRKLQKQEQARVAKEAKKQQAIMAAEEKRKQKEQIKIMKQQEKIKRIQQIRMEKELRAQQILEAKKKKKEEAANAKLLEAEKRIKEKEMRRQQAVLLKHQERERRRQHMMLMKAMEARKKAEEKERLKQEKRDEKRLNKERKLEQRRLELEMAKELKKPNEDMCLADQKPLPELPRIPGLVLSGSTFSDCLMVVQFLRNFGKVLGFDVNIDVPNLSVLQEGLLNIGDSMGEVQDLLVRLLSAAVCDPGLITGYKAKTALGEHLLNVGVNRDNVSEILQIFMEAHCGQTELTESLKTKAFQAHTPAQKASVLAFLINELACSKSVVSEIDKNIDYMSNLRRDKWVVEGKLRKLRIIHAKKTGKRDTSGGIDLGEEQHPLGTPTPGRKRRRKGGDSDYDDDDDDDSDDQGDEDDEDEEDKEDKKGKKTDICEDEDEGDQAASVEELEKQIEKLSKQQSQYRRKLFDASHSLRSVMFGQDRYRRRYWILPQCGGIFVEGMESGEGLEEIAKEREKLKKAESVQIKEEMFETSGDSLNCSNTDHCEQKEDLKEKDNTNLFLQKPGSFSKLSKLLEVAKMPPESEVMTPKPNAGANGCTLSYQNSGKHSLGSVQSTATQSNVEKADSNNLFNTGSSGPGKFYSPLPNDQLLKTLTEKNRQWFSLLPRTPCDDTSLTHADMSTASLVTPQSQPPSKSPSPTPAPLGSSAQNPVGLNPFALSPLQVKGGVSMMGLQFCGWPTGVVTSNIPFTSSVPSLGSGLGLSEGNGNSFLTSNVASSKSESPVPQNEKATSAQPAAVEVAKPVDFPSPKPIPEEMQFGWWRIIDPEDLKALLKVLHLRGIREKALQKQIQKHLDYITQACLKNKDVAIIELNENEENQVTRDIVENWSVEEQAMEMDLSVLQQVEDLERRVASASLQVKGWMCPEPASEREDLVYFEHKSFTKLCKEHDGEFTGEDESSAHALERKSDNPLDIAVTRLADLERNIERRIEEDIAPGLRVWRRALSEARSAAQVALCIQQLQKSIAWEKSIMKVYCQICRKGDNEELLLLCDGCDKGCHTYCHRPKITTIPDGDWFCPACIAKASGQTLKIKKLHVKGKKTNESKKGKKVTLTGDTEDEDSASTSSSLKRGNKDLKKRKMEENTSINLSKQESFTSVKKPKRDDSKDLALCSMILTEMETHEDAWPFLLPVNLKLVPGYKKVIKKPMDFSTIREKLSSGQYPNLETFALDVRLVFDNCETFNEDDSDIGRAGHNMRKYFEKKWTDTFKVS
row,Structure (SMILES),Potency
1,CC(=O)Nc1cccc(Oc2cc(C#N)c(C#N)cc2N2CCOCC2)c1,inactive
2,CCCCN(C)CCNC(=O)CSCc1ccc(C)cc1,50.1 µM (active)
3,CC(C)c1ccc(OCC(=O)N(Cc2ccc(N(C)C)cc2)C2CCS(=O)(=O)C2)cc1 (centres undefined),28.2 µM (active)
4,Cc1ccccc1-c1nc2cc(NC(=O)c3cccc(OCCC(C)C)c3)ccc2o1,inactive
5,COc1ccc(NC(=O)NC(C)c2c(-n3cccc3)sc(C)c2C)cc1OC (centres undefined),35.5 µM (active)
6,Nc1nnnn1/N=C/c1cccs1,inactive
7,COC(=O)c1ccc(NC(=O)c2cc(S(=O)(=O)N3CCC(C)CC3)cn2C)cc1,inactive
8,CCc1ccc(S(=O)(=O)n2ccnc2)cc1,inactive
9,Cc1cc(Nc2cccc(C(F)(F)F)c2)nc2ccc(NC(=O)c3ccc(=O)[nH]c3)cc12,inactive
10,CCN(C(=O)Cc1nc(N)n[nH]1)C1(C(=O)Nc2ccccc2)CCCCC1,20 µM (active)
11,CCOC(=O)c1c(S(=O)(=O)N2CCCC(C(=O)NCc3ccc(F)cc3)C2)c(C)n(CC)c1C (centres undefined),inactive
12,Cc1ccc(NC(=O)CSc2cccc3cccnc23)c(C)c1,inactive
13,N#Cc1nc(-c2cccc3ccccc23)oc1N,inactive
14,COc1ccc(OC)c(-n2nnc(-c3nc(-c4cc(OC)c(OC)c(OC)c4)no3)c2C)c1,inactive
15,O=S(=O)(Cc1cc(Cl)nc(-c2cccnc2)n1)c1ccccc1,inactive
16,COc1cc(CC(=O)Nc2nc(-c3ccc(F)c(F)c3)cs2)cc(OC)c1OC,inactive
17,COc1cccc(C2C(C(=O)Nc3ccc(C)cc3C)=C(C)Nc3c(C(=O)Nc4ccccc4)cnn32)c1 (centres undefined),inactive
18,CCn1c2c(c(=O)n3ncc(C(=O)N4CCN(c5ccccc5)CC4)c13)CN(Cc1ccc(OC)cc1)CC2,inactive
19,Cc1ccc(Cl)cc1N(C)C(=O)C1CCCN(c2ncnc3onc(-c4ccc(F)cc4)c23)C1 (centres undefined),inactive
20,Cc1cc2nc(-c3ccc(NC(=O)c4cc5ccccc5o4)cc3)oc2cc1C,inactive
21,CCOc1cccc2c1N[C@@H](c1ccc(C(=O)O)cc1)[C@H]1CC=C[C@@H]21,15.8 µM (active)
22,CCc1ccc(C(=O)CC2(O)C(=O)N(CCc3ccccc3)c3ccc(Br)cc32)cc1 (centres undefined),inactive

row,Structure (SMILES),Potency
1,COc1cc2c(=O)c(S(=O)(=O)c3ccc(C(C)C)cc3)cn(Cc3ccccc3C)c2cc1OC,inactive
2,Cc1oc2ccc(O)c(CN3CCOCC3)c2c1C(=O)Nc1cccc(Cl)c1C,inactive
3,CC1CCCN(c2csc3ccc(F)cc3c2=O)C1 (centres undefined),inactive
4,CN1/C(=C\C=C2\N=C(c3ccc(F)cc3)OC2=O)C(C)(C)c2ccccc21,50.1 µM (active)
5,COc1ccc(NC(C(=O)Nc2cccc(C(C)=O)c2)c2ccccc2)cc1 (centres undefined),50.1 µM (active)
6,Cc1ccc(OCCSc2nc(-c3cccs3)nc3cc(=O)[nH]n23)cc1Cl,50.1 µM (active)
7,CCOC(=O)Cn1c(=O)n(-c2ccccc2OC)c2nc(-c3cccc(F)c3)nc(C(N)=O)c21,inactive
8,COc1ccc(S(=O)(=O)NCC(c2ccc(C)cc2)N2CCN(C)CC2)cc1OC (centres undefined),inactive
9,Cc1nnc(C)n1-c1ccc(C(=O)Nc2cccc(Br)c2)cc1,inactive
10,COc1cccc(-n2c(=S)sc3c(=O)n(-c4ccccc4C)c(SCC(=O)O)nc32)c1,inactive
11,C=CCNC(=O)c1csc(-c2ccccc2)n1,inactive
12,Cc1cc(Cl)ccc1OCC(=O)N(Cc1ccc(N(C)C)cc1)C1CCS(=O)(=O)C1 (centres undefined),35.5 µM (active)
13,CCOC(=O)c1c(NC(=O)CSc2nnc(CN3CCOCC3)n2C)sc2c1CCCC2,inactive
14,Cc1ccccc1CN1CCC(CNC(=O)c2c(C)oc3ncnc(N4CCCCC4)c23)CC1,inactive
15,COc1cccc(NC(=O)CN2CCN(c3nc(-c4cccc(OC)c4)cs3)CC2)c1,inactive
16,O=c1cc2nc(-c3ccccc3)nc(SCCOc3ccc(Cl)cc3)n2[nH]1,50.1 µM (active)
17,NC1=NN(c2cccc(C(=O)O)c2)C(=O)C1,inactive
18,Cc1ccc(-n2c(C)cc(/C=N\NC(=O)CC(=O)NC(C)C)c2C)cc1,inactive
19,COc1ccc(C)cc1N(CC(=O)N1CCC(C)CC1)S(=O)(=O)c1ccc(C)cc1,inactive
20,CCOc1ccccc1CNS(=O)(=O)c1cc(-c2cc(C)no2)ccc1C,inactive
21,C=CCN(C(=O)c1cc(C)cc(C)c1)C1(C(=O)Nc2ccccc2)CCN(C(C)C)CC1,inactive
22,CCC(C)Nc1oc(-c2ccc(COc3ccc(Cl)cc3)o2)nc1C#N (centres undefined),inactive

row,Structure (SMILES),Potency
1,COc1cc2c3c(c1)/C(=C1/SC(=S)NC1=O)C(=O)N3C(C)(C)C=C2C,44.7 µM (active)
2,Fc1ccc(-c2nc(Nc3cccc(Cl)c3)nc3c2COc2ccccc2-3)cc1,inactive
3,CCNCCC(=O)N1c2ccccc2Sc2ccc(NC(=O)OCC)cc21,inactive
4,COC(=O)c1c(NC(=O)c2c(Cl)cnn2C)sc(C)c1C,inactive
5,Cc1nc(N2CCOCC2)c2c(C(=O)NCc3cccc(Cl)c3)c(C)oc2n1,inactive
6,CC1CCN(c2nc3ccc(C(=O)N4CCN(c5ccccc5)CC4)cc3s2)CC1,inactive
7,CCOC(=O)C1CCCN(S(=O)(=O)c2cc(-c3cc(C)no3)ccc2OC)C1 (centres undefined),inactive
8,Cc1ccc(CN2CCN(/N=C/c3ccco3)CC2)c(C)c1,50.1 µM (active)
9,COc1ccc(NS(=O)(=O)c2cc3c4c(c2)CC(=O)N4CCC3)cc1Cl,inactive
10,O=C(NC1CCCCC1)C1CCCN(S(=O)(=O)c2ccc(Br)s2)C1 (centres undefined),inactive
11,COc1cc(-c2nnc(NC(=O)C3=COCCO3)o2)cc(OC)c1OC,39.8 µM (active)
12,CN1C(=O)c2ccccc2Sc2ccc(NC(=O)Cc3ccc(Cl)cc3)cc21,inactive
13,Cc1csc2nc(COC(=O)c3ccc(NC(=O)COc4ccccc4F)cc3)cc(=O)n12,inactive
14,Cc1ccc(-c2cnc(C3CC3)o2)cc1S(=O)(=O)Nc1cccc(C)c1C,inactive
15,COc1ccc2nc(SCc3ccccc3)nc(C)c2c1,inactive
16,CCC(C(=O)Nc1cc(OC)ccc1OC)n1c(=O)c(C(F)(F)F)nc2ccccc21 (centres undefined),inactive
17,FC(F)(F)c1nc2ccccc2nc1N/N=C/c1ccc(Cl)cc1,inactive
18,CC1CN(C(=O)N2CCC(C(=O)NCc3ccco3)CC2)c2cc(Cl)ccc2O1 (centres undefined),inactive
19,O=C(CN1c2ccccc2S(=O)(=O)c2ccccc21)Nc1cccc(C(F)(F)F)c1,inactive
20,Cn1cc(Cl)c(C(=O)NNC(=S)Nc2cccc(Cl)c2)n1,inactive
